What follows are molecules tested on Trichuris muris adult worms (assay: mean motility score (Paragon pixel variance) of adult worms (arbitrary units); higher = more motile worms, i.e. less anthelmintic effect; extreme values may be limits of the assay). Conditions: 100 µM; 24 h.
Summary of the method: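 Adult Trichuris muris worms were collected from infected NOD SCID mice and placed one per well in 96-well plates containing 100 μL RPMI-1640 with antibiotics and drug at 100 μM (1% v/v DMSO), then incubated for 24 h at 37°C and 5% CO2. Each plate was filmed on an automated phenotyping platform, capturing 200 frames 100 ms apart. The motility score came from Paragon pixel-variance analysis and was averaged over replicate wells. Every drug was tested with three worms in three wells on three separate occasions, alongside vehicle and positive controls.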
For `CCCCC1C(=O)N(c2ccccc2)N(c2ccccc2)C1=O` [phenylbutazone], the mean motility score was 1530.
`C#Cc1cccc(Nc2ncnc3cc(OCCOC)c(OCCOC)cc23)c1` [erlotinib] gave a mean motility score of 1720.
Work on `Cc1cc2c(s1)Nc1ccccc1N=C2N1CCN(C)CC1` [olanzapine] yielded a mean motility score of 454.
`C[C@@H]1C[C@H]2[C@@H]3CCC4=CC(=O)C=C[C@]4(C)[C@@]3(F)[C@@H](O)C[C@]2(C)[C@@]1(O)C(=O)CO` [dexamethasone] was tested, and the mean motility score was 1780.
With `CCCCOc1ccc(C(=O)CCN2CCCCC2)cc1.Cl` [dyclonine hydrochloride] the mean motility score was 3270.
Work on `CN(CCOc1ccc(CC2SC(=O)NC2=O)cc1)c1ccccn1` (centres undefined) [rosiglitazone] yielded a mean motility score of 603.
Work on `COc1c2ccoc2cc2oc(=O)ccc12` [bergapten] yielded a mean motility score of 3090.
For `NNc1nncc2ccccc12` [hydralazine], the mean motility score was 1960.
`CN/C(=N/CCSCc1nc[nH]c1C)NC#N` [cimetidine] was tested, and the mean motility score was 2750.
`COc1cc(C(=O)NS(=O)(=O)c2ccccc2C)ccc1Cc1cn(C)c2ccc(NC(=O)OC3CCCC3)cc12` [zafirlukast] showed a mean motility score of 0.
`C[C@H](O)C(=O)Nc1c(I)c(C(=O)NC(CO)CO)c(I)c(C(=O)NC(CO)CO)c1I` [iopamidol] gave a mean motility score of 2190.
Molecule `CC[N+](CC)(CCNC(=O)C(=O)NCC[N+](CC)(CC)Cc1ccccc1Cl)Cc1ccccc1Cl` [ambenonium] has a mean motility score of 3180.
Work on `CC[C@H]1OC(=O)[C@H](C)[C@@H](O[C@H]2C[C@@](C)(OC)[C@@H](O)[C@H](C)O2)[C@H](C)[C@@H](O[C@@H]2O[C@H](C)C[C@H](N(C)C)[C@H]2O)[C@](C)(OC)C[C@@H](C)C(=O)[C@H](C)[C@@H](O)[C@]1(C)O` [clarithromycin] yielded a mean motility score of 2330.
In the case of `CCOc1cc(N)c(Cl)cc1C(=O)NCC1CN(Cc2ccc(F)cc2)CCO1` (centres undefined) [mosapride], the mean motility score was 2610.
`Cc1c(N(C)C)c(=O)n(-c2ccccc2)n1C` [aminopyrine] was tested, and the mean motility score was 2250.
`CCCCCCCCCC(=O)OC1(c2ccc(Cl)cc2)CCN(CCCC(=O)c2ccc(F)cc2)CC1` [haloperidol decanoate] gave a mean motility score of 4450.
`CN1C(C(=O)Nc2ccccn2)=C(O)c2ccccc2S1(=O)=O` [piroxicam] showed a mean motility score of 2510.
In the case of `OCC(O)CO` [glycerin], the mean motility score was 3460.
Work on `N=C(N)NC(=N)NCCc1ccccc1` [phenformin] yielded a mean motility score of 4260.
With `Cc1cc2cc3c(C)cc(=O)oc3c(C)c2o1` [trioxsalen] the mean motility score was 2070.
`CC1=C(/C=C/C(C)=C/C=C/C(C)=C/CO)C(C)(C)CCC1` [retinol] gave a mean motility score of 2970.
With `Cc1ccc(Nc2nccc(N(C)c3ccc4c(C)n(C)nc4c3)n2)cc1S(N)(=O)=O` [pazopanib] the mean motility score was 1830.
For `C[C@]12C=CC(=O)C=C1CC[C@@H]1[C@@H]2[C@@H](O)C[C@@]2(C)[C@H]1CC[C@]2(O)C(=O)CO` [prednisolone], the mean motility score was 659.
In the case of `COc1cccc2c1C(=O)c1c(O)c3c(c(O)c1C2=O)C[C@@](O)(C(=O)CO)C[C@@H]3O[C@H]1C[C@H](N)[C@H](O)[C@H](C)O1` [doxorubicin], the mean motility score was 2090.
`Cc1c(C(=O)NN2CCCCC2)nn(-c2ccc(Cl)cc2Cl)c1-c1ccc(Cl)cc1` [rimonabant] showed a mean motility score of 2060.
`Cc1ccc(S(=O)(=O)NC(=O)NN2CCCCCC2)cc1` [tolazamide] was tested, and the mean motility score was 4090.
`CC1CCc2c(N3CCC(O)CC3)c(F)cc3c(=O)c(C(=O)O)cn1c23` (centres undefined) [nadifloxacin] was tested, and the mean motility score was 2660.
`COc1ccc(C(=O)CC(=O)c2ccc(C(C)(C)C)cc2)cc1` [avobenzone] gave a mean motility score of 3070.
In the case of `COc1nc(C)nc(Cl)c1NC1=NCCN1` [moxonidine], the mean motility score was 3500.
`Nc1ccc(S(=O)(=O)NC(=O)c2ccccc2)cc1` [sulfabenzamide] showed a mean motility score of 4050.
For `O=C1c2cccc(O)c2C(=O)c2c(O)cccc21` [danthron], the mean motility score was 2660.
Molecule `COC1=C(OC)C(=O)C(CCCCCCCCCCO)=C(C)C1=O` [idebenone] has a mean motility score of 1370.
`Cc1c(O)cccc1C(=O)N[C@@H](CSc1ccccc1)[C@H](O)CN1C[C@H]2CCCC[C@H]2C[C@H]1C(=O)NC(C)(C)C` [nelfinavir] was tested, and the mean motility score was 1430.
In the case of `N[C@@H](CCC(=O)O)C(=O)O` [L-glutamate], the mean motility score was 3930.
